Where “and” joins values, the source holds several entries; their conditions need not be identical. Equal values may be shown once. About 50,000 (12%) of roughly 420,000 compounds were called active. Roughly 26% stayed inconclusive and do not appear here. Calls come from the whole dose curve; as a rule, active = well fitted inhibition curve with a large enough effect; inconclusive = small, poorly fitted or top-dose-only effect; inactive = flat fitted curve, though single readings scatter. Shown is part of a subset that was picked to be rich in actives.
Experiment: qHTS for Inhibitors of human tyrosyl-DNA phosphodiesterase 1 (TDP1): qHTS in cells in presence of CPT; note: nearly all actives have a fitted effect of over 55% in size
Conditions: chicken DT40 Tdp1-/-;hTDP1 cells + 20 nM CPT, ATP luminescence, 48 h; series mostly up to 46.2 µM; activity change, negative = growth inhibition: at the top concentration
Method in brief: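 Cell growth measured by CellTiter-Glo luminescence after a minimum 48 h, 37 C compound exposure with 20 nM CPT in Tdp1-knockout DT40 cells stably expressing hTDP1, seeded 400/well; qHTS titration format.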
% is set by controls: 0 for no effect and ±100 for the full control effect; potency is the fitted concentration of half-maximal effect.

| Compound | activity change, negative = growth inhibition | Potency |
| --- | --- | --- |
| CCOC(=O)c1c(NC(=O)CN2C(=O)NC3(CCC(C)CC3)C2=O)sc(C)c1CC (stereo unspecified) | -5.5% (inactive) | – |
| Cc1ccc(NC(=S)NC(=O)c2ccc(-c3ccccc3)cc2)cc1 | – | 6.51 µM (active) |
| Cc1cc(F)ccc1S(=O)(=O)Nc1ccc(C(=O)N(C)Cc2ccco2)cc1 | -17.2% (inactive) | – |
| CCOc1ccc(S(=O)(=O)N2CCCCC2)cc1NC(=O)CN1CCCC1c1cccs1 (stereo unspecified) | – | 3.66 µM (active) |
| COc1ccc(NC(=O)c2oc3ccc(S(=O)(=O)N4CCOCC4)cc3c2C)cc1 | – | 11.6 µM (active) |
| CCOC(=O)CN1C(=O)C(=O)c2cc(C)ccc21 | – | 8.2 µM (active) |
| COc1ccc(C(=O)Nc2cccnc2)cc1C(=O)Nc1cccnc1 | -4.05% (inactive) | – |
| C[C@H]1CN([C@@H](C)CO)C(=O)Cc2cc(NS(C)(=O)=O)ccc2O[C@@H]1CN(C)CC1CC1 | -3.44% (inactive) | – |
| COc1ccc(/C=N/NC(=O)c2cccc(C(F)(F)F)c2)cc1 | 0.721% (inactive) | – |
| Cc1c(CCC(=O)O)c(=O)oc2c(C)c(OCc3ccccc3Cl)ccc12 | 7.19% (inactive) | – |
| Cc1ccc(S(=O)(=O)N2CC(O)C[C@H]2C(=O)OCC(=O)Nc2ccc(N3CCOCC3)cc2)cc1C (stereo partly specified) | -0.832% (inactive) | – |
| CC1CCC(NC(=O)CNC(=O)c2ccc3ccccc3c2)CC1 (stereo unspecified) | -25.8% (inactive) | – |
| COc1ccc(N2C(=O)C(Cc3ccccc3)NC2=S)cc1 (stereo unspecified) | 31.4% (inactive) | – |
| COCc1[nH][nH]c(=O)c1C=Nc1ccc(F)cc1F | -0.912% (inactive) | – |
| CCOC(=O)[C@H]1[C@H]2COc3cc(OC)ccc3[C@@H]2N2C(=O)N(c3ccc(Br)cc3)C(=O)[C@@]12C | – | 25.9 µM (active) |
| CCn1c(SCC(=O)N/N=C/c2ccccc2OCC(=O)O)nnc1-c1ccc(C(C)(C)C)cc1 | 9.93% (inactive) | – |
| Cn1cnc([N+](=O)[O-])c1Sc1n[nH]c(N)n1 | -7.25% (inactive) | – |
| O=C(CN1CCCCCC1)NCCN1C(=O)S/C(=C\c2ccccc2Cl)C1=O | -18.4% (inactive) | – |
| CC(C)c1cccc(C(C)C)c1Nc1cn[nH]c1 | – | 14.6 µM (active) |
| COc1cc(NC(=O)CSC(=S)N2CCCC2)c(OC)cc1Cl | – | 29.1 µM (active) |
| Cc1cccc(NC(=O)c2cccc(S(=O)(=O)N3CCCC3)c2)n1 | -29.7% (inactive) | – |
| CCCCOc1ccc(CON(C(C)=O)C(C)=O)cc1Cl | -14.4% (inactive) | – |

| Compound | activity change, negative = growth inhibition | Potency |
| --- | --- | --- |
| COCCN(C(=O)CSCc1ccc(C)cc1)c1c(N)n(CC(C)C)c(=O)[nH]c1=O | 9.75% (inactive) | – |
| CNC(=O)C1CC(=O)N(c2ccc(OCC(=O)Nc3ccccc3C)cc2)C1 (stereo unspecified) | 6.86% (inactive) | – |
| Cc1ccc(CNCc2ccc3c(c2)OCO3)c(C)c1 | 20.3% (inactive) | – |
| COC(=O)c1c(C(=O)OC)c2n(c1C)CCS2 | 9.43% (inactive) | – |
| c1ccc(Nc2nc(N3CCOCC3)c3ccccc3n2)cc1 | – | 20.6 µM (active) |
| Clc1ccc(C2CC(c3cccs3)n3ncnc3N2)cc1Cl (stereo unspecified) | -15.9% (inactive) | – |
| CCc1noc(C)c1C(=O)NNC(=O)c1ccc(F)cc1 | -18.6% (inactive) | – |
| COc1ccc(Nc2nc(N)nc(CSC(=S)N3CCC(C)CC3)n2)cc1 | -19.7% (inactive) | – |
| C=CCn1c(SCc2c(C)noc2C)nc2sc3c(c2c1=O)CCC(C)C3 (stereo unspecified) | – | 14.6 µM (active) |
| Cc1ccccc1CSCCNC(=O)c1ccc(N(C)S(=O)(=O)c2ccccc2)cc1 | – | 18.4 µM (active) |
| C=CCc1ccccc1OCC(=O)N/N=C/c1ccccc1OCC | -13.5% (inactive) | – |
| Cc1cc(NC(=O)CSc2nnc(-c3ccco3)n2N)no1 | 8.93% (inactive) | – |
| CC(C)CCNC(=O)CCNS(=O)(=O)c1ccc(Cl)cc1 | -2.47% (inactive) | – |
| CCC1=Nc2cc(C(=O)NCCCOC(C)C)ccc2Sc2ccc(C)cc21 | – | 0.92 µM (active) |
| Cc1ccnc(NC(=O)CNC(=O)c2ccccc2)c1 | 46.1% (inactive) | – |
| Cc1c(NC(=O)/C=C/C(=O)O)cccc1[N+](=O)[O-] | -18.6% (inactive) | – |
| COC(=O)C1=C(C)Nc2ncnn2C1c1ccco1 (stereo unspecified) | 4.8% (inactive) | – |
| Cc1cc[n+](-c2[nH]c(=O)sc2/C=N/NC(=O)c2ccccc2[O-])cc1C | 5.4% (inactive) | – |
| O=C(c1c(F)cccc1F)N1CCN(c2ncc(Br)cn2)CC1 | – | inactive |
| CC(C)NC(=O)N1CC[C@@]2(CCCN(C(=O)c3cccc(F)c3)C2)C1 | 2.88% (inactive) | – |
| COc1cccc(CNc2nc(NCc3cccs3)nc3ccsc23)c1 | – | 23.1 µM (active) |
| O=C(COC(=O)c1n[nH]c2ccccc12)NCc1ccccc1 | -13.9% (inactive) | – |

| Compound | activity change, negative = growth inhibition | Potency |
| --- | --- | --- |
| O=c1oc2cc(O)ccc2cc1-c1ccc(F)cc1 | – | 20.6 µM (active) |
| Cc1cccc(-n2c(=O)c3c(c4cc(C)ccc4n3C)n(CC(=O)Nc3ccccc3Cl)c2=O)c1 | 0.458% (inactive) | – |
| COc1ccc(/C=C(\C#N)C(=O)ONC2=NCCCCC2)cc1 | – | 16.4 µM (active) |
| CCn1cc(CN2CCC(C(=O)Nc3cccc(-c4cccc(Cl)c4)c3)CC2)cn1 | – | 16.4 µM (active) |
| COc1ccc(CNC(=O)CCC(=O)Nc2nnc(C(C)C)s2)cc1 | 2.44% (inactive) | – |
| Cc1ccc(NS(=O)(=O)c2ccc(-c3ccc(=O)[nH]n3)o2)c(C)c1 | -23% (inactive) | – |
| CCOC(=O)N1CCN(C(=O)CSc2nc(C)nc3c2c(=O)n(C)c(=O)n3C)CC1 | -4.74% (inactive) | – |
| COc1cc(C)ccc1OCCSc1nc2ccc(NC(=O)c3ccc(C)cc3)cc2s1 | -27.4% (inactive) | – |
| CN(C)c1ccc(C(CC(=O)O)C(=O)O)cc1 (stereo unspecified) | -3.14% (inactive) | – |
| CN1CCN(S(=O)(=O)c2cccc(C(=O)Nc3cccc(S(N)(=O)=O)c3)c2)CC1 | -3.98% (inactive) | – |
| O=C(O)C1=NN(c2c(F)c(F)cc(F)c2F)C(=O)CC1 | 5.08% (inactive) | – |
| O=C(c1cc2cc(Br)cc(Br)c2oc1=O)N1CCOCC1 | 1.58% (inactive) | – |
| O=C(Cc1cc(=O)[nH][nH]1)N/N=C/c1ccccc1[N+](=O)[O-] | -0.646% (inactive) | – |
| Oc1ccc(Cl)cc1/C=N/c1nc2ccccc2[nH]1 | -17.6% (inactive) | – |
| COc1ccc(Nc2ncc(C(=O)N3CCN(c4ccccc4OC)CC3)c3ccccc23)cc1 | – | 29.1 µM (active) and 13 µM (active) |
| COc1ccccc1N(C)S(=O)(=O)c1ccc(C(=O)NC2CCCCCC2)cc1 | – | 23.1 µM (active) |
| O=C(CCC1N=C2c3ccccc3N=C(SCc3ccccc3F)N2C1=O)NCCc1ccccc1 (stereo unspecified) | -5.14% (inactive) | – |
| COc1ccc(C(=O)NCCc2ccc(S(N)(=O)=O)cc2)cc1OC | 8.22% (inactive) | – |
| COc1ccc(CN2CC(C(=O)NCCc3ccc(Cl)cc3)CC2=O)cc1 (stereo unspecified) | -17.7% (inactive) | – |
| CCN(CC)C(=O)C1=C(C)N(Cc2ccc(F)cc2)C(=O)C(CC(=O)NC2CCCC2)C1 (stereo unspecified) | -16.9% (inactive) | – |
| Cc1ccc(NC(=S)N/N=C2/CCCc3c(C)cc(C)cc32)cc1 | 4.83% (inactive) | – |
| COC(=O)c1cccc(N2C(=O)C3C4C=CC(CC4)C3C2=O)c1 (stereo unspecified) | 5.7% (inactive) | – |

| Compound | activity change, negative = growth inhibition | Potency |
| --- | --- | --- |
| COc1ccc(C(=O)COC(=O)CN2C(=O)C3CC=CCC3C2=O)c(OC)c1 (stereo unspecified) | -12.9% (inactive) | – |
| CCC(CC)c1nnc(NC(=O)C2=COCCO2)s1 | 11.4% (inactive) | – |
| OC1CSc2nc3ccccc3n2C1 (stereo unspecified) | 8.44% (inactive) | – |
| CCOC(=O)N1CCN(C(=O)c2ccccc2N(Cc2ccccc2)S(=O)(=O)c2ccc(OC)cc2)CC1 | – | 2.91 µM (active) |
| Cc1ccc(-c2c(N)nc3ncccn23)cc1 | 6.29% (inactive) | – |
| CCOc1ncccc1C(=O)NNC(=O)c1cccc(S(=O)(=O)Nc2ccccc2OC)c1 | -0.192% (inactive) | – |
| Cn1c(SCC(=O)N2CCCC2)nnc1-c1cccs1 | -4.1% (inactive) | – |
| COc1ccc(CN2C(=O)C(CC(=O)NCc3cccc4ccccc34)CC(C(=O)N3CCOCC3)=C2C)cc1 (stereo unspecified) | -12.7% (inactive) | – |
| Cc1ccc(C(=O)NC(C)c2ccccc2)cc1Br (stereo unspecified) | -16.3% (inactive) | – |
| Cc1cc(C(=O)CSc2nc(N)cc(=O)[nH]2)c(C)n1-c1cccc(F)c1 | – | 7.31 µM (active) |
| CC(C)CCN1CCN=C1N(C)C | 0.633% (inactive) | – |
| CCc1nc2ccc(C(=O)N3CCC(O)(Cc4ccccc4)CC3)cn2c1N(C)C(=O)Cc1ccccc1 | -29.7% (inactive) | – |
| CCc1c(-c2ccc(F)cc2)ncn1Cc1cccc(-c2ccccc2)c1 | – | 11.6 µM (active) |
| O=C(Nc1nnc(S(=O)(=O)N2CCOCC2)s1)c1cccc(Br)c1 | -29.9% (inactive) | – |
| CCCC(=O)Nc1nnc(-c2ccccc2)o1 | 0.251% (inactive) | – |
| COc1ccc(S(=O)(=O)NC(=O)C2(C)CCN2C(=O)c2ccccc2CCc2ccccc2)cc1 (stereo unspecified) | 3.04% (inactive) | – |
| COc1ccc(C(=O)N2CCCN(C)CC2)c(OC)c1 | -4.48% (inactive) | – |
| COc1cc(CNC2CCCC2)c(Br)cc1OCc1ccccc1 | – | 20.6 µM (active) |
| Cc1cc(C(=O)Nc2ccccc2N2CCOCC2)c2ccccc2n1 | -11.9% (inactive) | – |
| O=C(O)c1cc(S(=O)(=O)N(Cc2ccccc2)c2cccc(C(F)(F)F)c2)ccc1Cl | -1.49% (inactive) | – |
| COc1cccc(CN(C)CC(=O)Nc2ccccc2C(=O)Nc2ccccc2)c1 | -27.1% (inactive) | – |
| CC(Cc1cccs1)NC(=O)NC1CCCCC1 (stereo unspecified) | -11.7% (inactive) | – |

| Compound | activity change, negative = growth inhibition | Potency |
| --- | --- | --- |
| N#Cc1ccccc1NC(=O)c1ccc2c(c1)OCO2 | -4.16% (inactive) | – |
| COc1ccc(CCNC(=O)c2c(C)nn(-c3ccccc3)c2Cl)cc1 | -17.4% (inactive) | – |
| C[C@@H]1CN([C@H](C)CO)C(=O)CCCn2cc(nn2)CO[C@H]1CN(C)S(=O)(=O)c1ccc(Oc2ccccc2)nc1 | -12.2% (inactive) | – |
| COc1ccc(-c2cnc(SCCNC(=O)c3ccc4c(c3)OCO4)[nH]2)cc1 | -10.2% (inactive) | – |
| CN(C(=O)c1ccc(NC(=O)Cc2cccc(NC(=O)C3CCN(C(=O)c4ccccc4)CC3)c2)cc1)C1CC1 | -1.06% (inactive) | – |
| N#C/C(=C\c1ccccc1C(F)(F)F)C(=O)Nc1ccccc1F | 9.19% (inactive) | – |
| Cc1nn(-c2ccccc2)c(Cl)c1/C=N/NC(=O)c1nn(C)cc1[N+](=O)[O-] | -5.46% (inactive) | – |
| Cc1cccc(C(=O)Nc2nnc(S(=O)(=O)N3CCCCCC3)s2)c1 | -4.12% (inactive) | – |
| COc1ccc(CCNC(=O)CSc2nnc3ccc(-c4ccncc4)nn23)cc1 | -27.7% (inactive) | – |
| Cc1ccnc(NC(=O)c2ccco2)n1 | -29.5% (inactive) | – |
| Clc1ccc(CSc2nnc3c(n2)[nH]c2ccccc23)cc1 | -25% (inactive) | – |
| Cc1ccc(CCNC(=O)c2ccc3c(c2)nc2n3CCC(C)C2)cc1 (stereo unspecified) | 10.9% (inactive) | – |
| COc1ccc(NC(=O)C2(C)Cc3c(-c4cccc(NC(C)=O)c4)ccnc3O2)cc1 (stereo unspecified) | – | 1.64 µM (active) |
| Cc1ccc(NC(=O)N2CCSc3ccccc32)cc1 | -18.4% (inactive) | – |
| CCS(=O)(=O)Nc1ccc(C(=O)NCCSc2ccccc2)cc1 | -13.8% (inactive) | – |
| O=C1c2ccccc2C(O)N1Cc1ccccc1 (stereo unspecified) | -3.68% (inactive) | – |
| O=C(NNC(=S)Nc1ccc(Br)cc1Cl)c1ccco1 | 1.82% (inactive) | – |
| Nc1nc(NCc2ccccc2)n(-c2ccccc2)n1 | -6.22% (inactive) | – |

Reference: PubChem BioAssay AID686979 (National Center for Advancing Translational Sciences (NCATS), 2013)
